# From the supplement of paper PMC13380429
# A number with no mark means an inactive call.
# Tested on: Vero E6 infected with SARS-CoV-2
# Assay: SARS-CoV-2 infection rate relative to infected DMSO; higher = more infection, active = 60 or less
# Settings: 24 h
row,Structure (SMILES),SARS-CoV-2 infection rate [%]
1,CN(C)C(=O)c1cc2cnc(Nc3ccc(N4CCNCC4)cn3)nc2n1C1CCCC1 [ribociclib] (10 µM),113
2,CC(C)(C)C#Cc1cc(N(C(=O)[C@H]2CC[C@H](C)CC2)[C@H]2CC[C@@H](O)CC2)c(C(=O)O)s1 (10 µM),107
3,COc1ccc(Oc2c(Cl)cnn(C3c4ccccc4-c4ccccc43)c2=O)cc1 (10 µM),102
4,O=C(NCCN1CCOCC1)c1ccc(Cl)cc1 [moclobemide] (10 µM),103
5,Cn1c(=O)c2c(ncn2CC(=O)Nc2ccc(-c3ccccc3)nn2)n(C)c1=O (10 µM),80.5
6,O=C1c2ccccc2C(Cc2ccnc(F)c2)(Cc2ccnc(F)c2)c2ccccc21 (10 µM),113
7,CC(=O)OC[C@H]1O[C@@H](n2ccc(=O)[nH]c2=O)[C@H](OC(C)=O)[C@@H]1OC(C)=O [uridine-triacetate] (10 µM),112
8,NCC(O)(CS(=O)(=O)O)c1ccc(Cl)cc1 (stereo unspecified) [2-hydroxysaclofen] (10 µM),84.5
9,CCCNC(C)(C)COC(=O)c1ccccc1 [meprylcaine] (10 µM),102
10,Cc1cc2c(cc1CC(=O)c1sccc1S(=O)(=O)Nc1onc(C)c1Cl)OCO2 [sitaxentan] (10 µM),101
11,FC(F)(F)c1cc(NC(=S)Nc2ccc(Br)cc2-c2nnn[nH]2)cc(C(F)(F)F)c1 (10 µM),98
12,Cc1cccc(C)c1-n1c(=O)c2cnc(Nc3ccc(N4CCN(C)CC4)cc3)nc2n2c3ccccc3nc12 (0.833333 µM),104
13,Cc1cc(Cn2cnc3c2C[C@@H](C(=O)O)N(C(=O)C(c2ccccc2)c2ccccc2)C3)ccc1N(C)C (10 µM),99
14,C1CCC(/N=C(\NC23CC4CC(CC(C4)C2)C3)N2CCOCC2)CC1 (10 µM),110
15,Clc1ccc([C@]23CNC[C@H]2C3)cc1Cl [amitifadine] (10 µM),110
16,CCCC[C@@]1(C2CCCC2)Cc2cc(OCCCC(=O)O)c(Cl)c(Cl)c2C1=O (10 µM),92.5

row,Structure (SMILES),SARS-CoV-2 infection rate [%]
1,O=C(NCc1ccncc1)C12CC3CC(C1)CC(c1ccc(Cl)cc1)(C3)C2 (10 µM),97
2,CN1C(=O)N[C@H](Cc2c[nH]c3c(Cl)cccc23)C1=O [necrostatin-2] (10 µM),95
3,CC1Oc2cc(cnc2N)-c2c(nn(C)c2C#N)CN(C)C(=O)c2ccc(F)cc21 (stereo unspecified) (10 µM),99.5
4,Cc1ccc(-c2ncn(-c3ccc(Nc4nccc(-c5cccc(N6CCOCC6)c5)n4)cc3)n2)cn1 (10 µM),102
5,CCOc1cc(N2CCC(O)CC2)ccc1Nc1ncc2c(n1)N(C)c1ccccc1C(=O)N2C (0.833333 µM),114
6,O=C(O)[C@@H](S)[C@@H](S)C(=O)O [dimercaptosuccinic-acid] (10 µM),100
7,CCO[C@H]1O[C@@H]2O[C@@]3(C)CC[C@H]4[C@H](C)CC[C@@H]([C@H]1C)[C@@]24OO3 [artemotil] (10 µM),113
8,COc1cc2nccc(Oc3ccc(NC(=O)C4(C(=O)Nc5ccc(F)cc5)CC4)cc3)c2cc1OC [cabozantinib] (0.833333 µM),97.5
9,O=C(Nc1ccccc1)[C@]12C[C@H]1/C(=N\O)c1ccccc1O2 (10 µM),79
10,N=C(N)NC(=N)Nc1ccccc1 [1-phenylbiguanide] (10 µM),86.5
11,Clc1ccc(C(Cn2ccnc2)OCc2csc3c(Cl)cccc23)c(Cl)c1 (stereo unspecified) [sertaconazole] (10 µM),104
12,Cn1cc(C[C@@H](N)C(=O)O)c2ccccc21 [indoximod] (10 µM),110
13,Oc1cc2c(cc1O)[C@@H]1c3ccc(O)c(O)c3OC[C@]1(O)C2 [hematoxylin] (10 µM),114
14,O=c1oc2ccccc2c(O)c1Cc1c(O)c2ccccc2oc1=O [dicoumarol] (10 µM),108
15,O=C1C[C@@H]2OCC=C3CN4CC[C@]56c7ccccc7N1[C@H]5[C@H]2[C@H]3C[C@H]46 [strychnine] (10 µM),90
